# From PubChem BioAssay (Tox21)
# Where “and” joins values, the source holds several entries; their conditions need not be identical. Equal values may be shown once. Inconclusive results are not listed. Entries that show only a call come without a potency. More than one record can exist for a structure, and the calls need not agree. Calls of active or inactive are those of the source. Unless noted, calls follow the shape of the dose curve; as a rule, active = well fitted curve in the direction sought with a large enough effect in the repeat runs; inconclusive = weak or mixed curves; inactive = no such curve, though single readings can be large; an effect the other way counts as inactive or inconclusive.
# Columns and labels:
# [1] = qHTS assay to identify small molecule antagonists of the estrogen related receptor (ERR) signaling pathway from Tox21 library - cell viability counter screen (AID 1224834); also: nearly all actives have a fitted effect of over 30% in size; also: potency is read from the fitted curve at half-maximal effect
# Procedure, shortened: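 ERR reporter cells were plated 6 h before compound addition, then exposed to test compounds in DMSO for 17.5 h at 37 C. Viability was read as CellTiter-Fluor fluorescence after a 30-minute incubation at 37 C.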
# [2] = target: Luciferin 4-monooxygenase (Photinus pyralis) (UniProt P08659); assay: qHTS assay to identify small molecule inhibitors of firefly luciferase (AID 1224835); also: nearly all actives have a fitted effect of over 25% in size
# Procedure, shortened: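 Biochemical qHTS: compounds run as interplate titrations against purified firefly enzyme, with D-luciferin and ATP each at its KM concentration. Light output recorded by CCD imaging.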
# [3] = qHTS assay to identify small molecule agonists of the constitutive androstane receptor (CAR) signaling pathway - cell viability counter screen (AID 1224836); also: nearly all actives have a fitted effect of over 45% in size
# Procedure, shortened: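 23 h treatment, 37 C, 5% CO2. Cell line: HepG2 stably expressing hCAR with a CYP2B6-2.2kb construct. Co-treatment: PK11195, 0.75 uM final. Read-out: CellTiter-Fluor fluorescence intensity.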
# [4] = qHTS assay to identify small molecule antagonists of the constitutive androstane receptor (CAR) signaling pathway - cell viability counter screen (AID 1224837); also: nearly all actives have a fitted effect of over 45% in size
# Procedure, shortened: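 HepG2 cells stably expressing hCAR and a CYP2B6-2.2kb reporter were plated and pre-incubated 4 hr at 37 C/5% CO2, then given compounds at 15 concentrations plus 50 nM CITCO (final). After 23 hr, viability was read by CellTiter-Fluor fluorescence.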
# [5] = target: Nuclear receptor subfamily 1 group I member 3 (Homo sapiens) (UniProt Q14994); assay: qHTS assay to identify small molecule antagonists of the constitutive androstane receptor (CAR) signaling pathway (AID 1224838); also: nearly all actives have a fitted effect of over 40% in size; also: potency is read from the fitted curve at half-maximal effect
# Procedure, shortened: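 HepG2 cells stably co-transfected with hCAR and a CYP2B6-2.2kb luciferase reporter were seeded 4 h before compound addition at 15 concentrations. Cells were stimulated with 50 nM CITCO (final) for 24 h at 37 C; luciferase luminescence was then read.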
# [6] = target: Nuclear receptor subfamily 1 group I member 3 (Homo sapiens) (UniProt Q14994); assay: qHTS assay to identify small molecule agonists of the constitutive androstane receptor (CAR) signaling pathway (AID 1224839); also: nearly all actives have a fitted effect of over 15% in size; also: potency is read from the fitted curve at half-maximal effect;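 as to activation: HepG2 cells stably carrying human CAR and a CYP2B6 luciferase reporter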
# Procedure, shortened: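 Compounds tested at 15 concentrations on HepG2 cells stably harbouring hCAR and CYP2B6-2.2kb reporter constructs, co-treated with PK11195 (0.75 uM final), 24 h at 37 C; luminescent reporter signal quantified.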
# [7] = qHTS assay to identify small molecule antagonists of the estrogen related receptor signaling pathway with the pleiotropic PPARgamma coactivator (PGC) from Tox21 10K library - cell viability counter screen (AID 1224840; active = well fitted cell-killing curve with a large enough effect in the repeat runs, not every such curve was filed as active; also: nearly all actives have a fitted effect of over 40% in size)
# Procedure, shortened: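 PGC/ERR cells were seeded at 2,000 cells/well and left 6 hours at 37 C/5% CO2 before pin-tool addition of compounds in DMSO. After 17.5 hours at 37 C, CellTiter-Fluor was added and fluorescence read 30 minutes later.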
# [8] = qHTS assay to identify small molecule antagonists of the estrogen related receptor signaling pathway with the pleiotropic PPARgamma coactivator (PGC) from Tox21 10K library (AID 1224841; call rule not given here; also: actives are mostly falling curves and most rising ones were filed inactive; nearly all actives have a fitted effect of over 50% in size; also: potency is read from the fitted curve at half-maximal effect)
# Procedure, shortened: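 PGC/ERR reporter cells were seeded at 2,000 cells/well and held 6 hours at 37 C/5% CO2 before pin-tool addition of compounds in DMSO. After 18 hours at 37 C, One-Glo was added and luminescence read after 30 minutes at room temperature.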
# [9] = qHTS assay to identify small molecule agonists of the estrogen related receptor signaling pathway with the pleiotropic PPARgamma coactivator (PGC) from Tox21 10K library (AID 1224842); also: nearly all actives have a fitted effect of over 15% in size
# Procedure, shortened: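 PGC/ERR reporter cell line, 2,000 cells per well, incubated 6 h at 37 C before 23 nL compound in DMSO was added. After 18 h at 37 C, One-Glo luminescence read following 30 min at room temperature.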
# [10] = target: Thyrotropin receptor (Homo sapiens) (UniProt P16473); assay: qHTS assay to identify small molecule agonists of the thyroid stimulating hormone receptor (TSHR) signaling pathway (AID 1224843; calls by dose curve; also: nearly all actives have a fitted effect of over 45% in size)
# Procedure, shortened: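 Steps: seed 800 TSHR-HEK293 cells per well; add test compound and hold 30 min at ambient temperature; dispense cAMP-d2 then anti-cAMP cryptate; incubate 1 h at ambient; measure fluorescence intensity.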
# [11] = qHTS assay to identify small molecule agonists of H2AX (AID 1224845; active = well fitted activation curve with a large enough effect in the signal ratio in the repeat runs, not every such curve was filed as active; the % refers to the signal ratio)
# Procedure, shortened: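 Wild-type CHO-K1 cells, plated overnight, exposed 3hr at 37C to 15 concentrations (0.76% DMSO final). Lysed, then HTRF anti-pH2AX (S139) cryptate and anti-H2AX-d2 antibodies, 24 hr room temperature; 665/620 nm emission read.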
# [12] = qHTS assay to identify small molecule agonists of the hypoxia (HIF-1) signaling pathway (AID 1224846; active = well fitted activation curve with a large enough effect in the signal ratio in the repeat runs, not every such curve was filed as active; the % refers to the signal ratio)
# Procedure, shortened: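 HRE-bla ME-180 cells (beta-lactamase reporter under hypoxia response element) were plated at 2,000 cells/well in medium with 0.5% dialyzed FBS, rested 5 hrs, then given compounds in DMSO for 17 hrs at 37C, 5% CO2. Reporter induction was read with CCF4-AM FRET substrate.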
# [13] = qHTS assay to identify small molecule agonists of H2AX - cell viability counter screen (AID 1224847; calls by dose curve; also: top concentration of the series differs between compounds; nearly all actives have a fitted effect of over 30% in size)
# Procedure, shortened: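 Compounds tested at 15 concentrations were incubated 3 hr at 37C with wild-type CHO-K1 cells; cellular ATP-based luminescence (CellTiter-Glo) indicated viability.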
# [14] = qHTS assay to identify small molecule agonists of the estrogen related receptor (ERR) signaling pathway from Tox21 library (AID 1224849; calls by dose curve; also: nearly all actives have a fitted effect of over 15% in size); settings: ERR reporter cell line, ONE-Glo luciferase, 18 h
# Procedure, shortened: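 ERR reporter cell line (NTP) seeded, rested 6 h at 37 C/5% CO2, then pinned with Tox21 compounds in DMSO. After 18 h at 37 C, ONE-Glo luciferase luminescence was read following 30 min at room temperature.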
# [15] = qHTS RealTime-Glo MT Cell Viability Assay in HEK293 cells - 32 hour (AID 1224868); also: nearly all actives have a fitted effect of over 50% in size; also: potency is read from the fitted curve at half-maximal effect
# Procedure, shortened: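 Quantitative high-throughput screen of the Tox21 10K library in HEK293: cells and RealTime-Glo reagents plated together, compound added at 5 h, luminescence monitored through 40 h at 37 C.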
# [16] = A CellTox Green Cytotoxicity Assay to monitor cytotoxicity in HEK293 cells - 0 hour (AID 1224869); also: nearly all actives have a fitted effect of over 50% in size
# Procedure, shortened: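 HEK293 cells premixed with CellTox Green dye were seeded at 600 cells/well and left 5 h at 37 C/5% CO2 before pin transfer of 23 nL compound in DMSO. Fluorescence from dye bound to dead-cell DNA was read during 40 h treatment.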
# [17] = qHTS RealTime-Glo MT Cell Viability Assay in HepG2 cells - 40 hour (AID 1224870); also: nearly all actives have a fitted effect of over 50% in size; also: potency is read from the fitted curve at half-maximal effect
# Procedure, shortened: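 HepG2 cells (600/well) mixed with RealTime-Glo MT reagent, settled 5 h at 37 C/5% CO2 before compound addition. Nonlytic NanoLuc luminescence from viable-cell prosubstrate reduction read repeatedly during 40 h treatment at 37 C.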
# [18] = qHTS assay to identify small molecule agonists of the hypoxia (HIF-1) signaling pathway - cell viability counter screen (AID 1224844; calls by dose curve; also: nearly all actives have a fitted effect of over 50% in size)
# Procedure, shortened: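 HRE-bla ME-180 cells in medium with 0.5% dialyzed FBS were preincubated 5 hrs at 37C, exposed to compounds for 17 hrs, then viability was read as CellTiter-Glo luminescence after 30 min at room temperature, in the reporter wells.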
# [19] = qHTS assay to identify small molecule antagonists of the estrogen related receptor (ERR) signaling pathway from Tox21 library (AID 1224848); also: nearly all actives have a fitted effect of over 50% in size
# Procedure, shortened: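 Luminescent reporter read-out (ONE-Glo) from NTP's ERR cell line after 18 h treatment at 37 C with DMSO-dissolved Tox21 compounds; cells pre-plated 6 h beforehand at 2,000 per well.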
# [20] = qHTS RealTime-Glo MT Cell Viability Assay in HepG2 cells - 24 hour (AID 1224867); also: nearly all actives have a fitted effect of over 50% in size
# Procedure, shortened: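 Compound treatment began 5 h after plating HepG2 cells (600/well) with NanoLuc luciferase and prosubstrate. Plates stayed at 37 C for 40 h; luminescence was captured at six time points, 0 h through 40 h.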
# [21] = at 92.4 µM (top of the series) unless noted
# Chain of Thyrotropin receptor (Homo sapiens) (P16473 whole entry, looked up): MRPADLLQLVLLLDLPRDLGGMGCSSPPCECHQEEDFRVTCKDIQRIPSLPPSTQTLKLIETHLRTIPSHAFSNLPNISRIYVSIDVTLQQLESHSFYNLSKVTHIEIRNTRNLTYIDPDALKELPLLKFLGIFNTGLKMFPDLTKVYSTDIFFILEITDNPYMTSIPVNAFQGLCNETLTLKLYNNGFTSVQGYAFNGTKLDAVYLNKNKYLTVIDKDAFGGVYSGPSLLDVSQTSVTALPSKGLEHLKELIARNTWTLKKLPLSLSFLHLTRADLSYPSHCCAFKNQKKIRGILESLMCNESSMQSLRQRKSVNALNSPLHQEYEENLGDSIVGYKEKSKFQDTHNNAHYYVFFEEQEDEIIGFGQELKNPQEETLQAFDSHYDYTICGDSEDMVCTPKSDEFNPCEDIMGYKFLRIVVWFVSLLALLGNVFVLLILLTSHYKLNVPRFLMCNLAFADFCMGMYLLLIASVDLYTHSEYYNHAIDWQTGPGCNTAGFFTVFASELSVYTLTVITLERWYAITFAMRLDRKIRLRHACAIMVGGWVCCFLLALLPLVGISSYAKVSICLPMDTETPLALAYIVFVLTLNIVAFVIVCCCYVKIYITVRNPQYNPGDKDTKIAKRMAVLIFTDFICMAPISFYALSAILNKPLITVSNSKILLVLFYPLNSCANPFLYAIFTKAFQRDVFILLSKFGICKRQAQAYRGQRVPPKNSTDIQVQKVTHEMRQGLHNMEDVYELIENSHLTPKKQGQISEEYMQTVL
# Chain of Nuclear receptor subfamily 1 group I member 3 (Homo sapiens) (Q14994 whole entry, looked up): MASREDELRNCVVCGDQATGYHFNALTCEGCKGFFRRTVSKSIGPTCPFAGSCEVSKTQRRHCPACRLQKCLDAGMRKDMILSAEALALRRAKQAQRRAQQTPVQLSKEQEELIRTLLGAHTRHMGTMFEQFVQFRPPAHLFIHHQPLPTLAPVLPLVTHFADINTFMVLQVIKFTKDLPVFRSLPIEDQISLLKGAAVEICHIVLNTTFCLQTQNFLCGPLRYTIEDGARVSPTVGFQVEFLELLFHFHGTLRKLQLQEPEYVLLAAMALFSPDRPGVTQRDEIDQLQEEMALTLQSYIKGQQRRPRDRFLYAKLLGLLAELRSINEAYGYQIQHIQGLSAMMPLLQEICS
# Chain of Luciferin 4-monooxygenase (Photinus pyralis) (P08659 whole entry, looked up): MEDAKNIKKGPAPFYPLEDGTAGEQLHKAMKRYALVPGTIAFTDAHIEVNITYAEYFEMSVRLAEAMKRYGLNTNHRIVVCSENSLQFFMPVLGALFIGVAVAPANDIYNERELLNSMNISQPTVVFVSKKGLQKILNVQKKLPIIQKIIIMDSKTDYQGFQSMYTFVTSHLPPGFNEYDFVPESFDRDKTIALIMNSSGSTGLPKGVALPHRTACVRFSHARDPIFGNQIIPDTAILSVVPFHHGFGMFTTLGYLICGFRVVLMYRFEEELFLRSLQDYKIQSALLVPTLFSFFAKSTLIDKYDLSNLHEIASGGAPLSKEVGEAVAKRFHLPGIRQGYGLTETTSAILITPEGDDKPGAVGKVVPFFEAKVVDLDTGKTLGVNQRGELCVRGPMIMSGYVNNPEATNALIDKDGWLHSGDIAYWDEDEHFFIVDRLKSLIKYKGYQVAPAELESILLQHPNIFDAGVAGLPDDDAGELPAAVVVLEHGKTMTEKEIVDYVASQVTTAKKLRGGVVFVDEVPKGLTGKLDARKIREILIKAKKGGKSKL
structure (smiles),measurement,setting,value
COC1=CC(=O)O[C@@H](CCc2ccccc2)C1,Potency,[1],inactive
same,Potency,[2],inactive
same,Potency,[3],inactive
same,Potency,[4],inactive
same,Potency,[5],inactive
same,Potency,[6],56.7 µM (active)
same,Potency,[7],inactive
same,Potency,[8],inactive
same,Potency,[9],inactive
same,Potency,[10],inactive
same,Potency,[11],inactive
same,outcome,[12],inactive
same,Potency,[13],inactive
same,"activity change, positive = activation",[14]; [21],-29.7% (inactive)
same,Potency,[15],inactive
same,Potency,[16],inactive
same,Potency,[17],inactive
CC(=O)C(C)(C)C,Potency,[1],inactive
same,Potency,[2],inactive
same,Potency,[3],inactive
same,Potency,[4],inactive
same,Potency,[5],inactive
same,Potency,[6],inactive
same,Potency,[7],inactive
same,Potency,[8],inactive
same,Potency,[9],inactive
same,Potency,[10],inactive
same,Potency,[18],inactive
same,Potency,[11],inactive
same,outcome,[12],inactive
same,Potency,[13],inactive
same,Potency,[19],inactive
same,"activity change, positive = activation",[14]; [21],-0.0388% (inactive)
same,Potency,[15],inactive
same,Potency,[16],inactive
same,Potency,[17],inactive
C[C@H]1CNCCc2ccc(Cl)cc21,Potency,[1],inactive
same,Potency,[2],inactive
same,Potency,[3],inactive
same,Potency,[4],inactive
same,Potency,[5],inactive
same,Potency,[6],inactive
same,Potency,[7],inactive
same,Potency,[8],inactive
same,Potency,[9],inactive
same,Potency,[10],inactive
same,Potency,[18],inactive
same,Potency,[11],inactive
same,outcome,[12],inactive
same,Potency,[13],inactive
same,Potency,[19],inactive
same,"activity change, positive = activation",[14]; [21],-0.2% [at 42.5 µM] (inactive)
same,Potency,[20],inactive
same,Potency,[15],inactive
same,Potency,[16],inactive
same,Potency,[17],inactive
CC(=O)[C@H]1CC[C@H]2[C@@H]3CC[C@H]4C[C@](C)(O)CC[C@]4(C)[C@H]3CC[C@]12C,Potency,[1],inactive
same,Potency,[2],inactive
same,Potency,[3],inactive
same,Potency,[4],inactive
same,Potency,[5],inactive
same,Potency,[6],inactive
same,Potency,[7],inactive
same,Potency,[8],inactive
same,Potency,[9],inactive
same,Potency,[10],inactive
same,Potency,[18],inactive
same,Potency,[11],inactive
same,outcome,[12],inactive
same,Potency,[13],inactive
same,Potency,[19],inactive
same,"activity change, positive = activation",[14]; [21],9.6% [at 42.5 µM] (inactive)
same,Potency,[20],inactive
same,Potency,[15],inactive
same,Potency,[16],inactive
same,Potency,[17],inactive
COP(=S)(Oc1cc(Cl)c(Br)cc1Cl)c1ccccc1 (configuration not stated),Potency,[1],inactive
same,Potency,[2],inactive
same,Potency,[3],inactive
same,Potency,[4],inactive
same,Potency,[5],inactive
same,Potency,[6],30.6 µM (active)
same,Potency,[7],inactive
same,Potency,[8],54.5 µM (active)
same,Potency,[9],inactive
same,Potency,[11],inactive
same,outcome,[12],inactive
same,"activity change, positive = activation",[14]; [21],-31.4% (inactive)
same,Potency,[20],inactive
same,Potency,[16],inactive
same,Potency,[17],inactive
O=[N+]([O-])c1ccccc1CCl,Potency,[1],inactive
same,Potency,[2],inactive
same,Potency,[3],inactive
same,Potency,[4],inactive
same,Potency,[5],inactive
same,Potency,[6],inactive
same,Potency,[7],inactive
same,Potency,[10],inactive
same,Potency,[18],inactive
same,Potency,[11],inactive
same,outcome,[12],inactive
same,Potency,[13],inactive
same,Potency,[20],inactive
same,Potency,[15],inactive
same,Potency,[16],inactive
same,Potency,[17],inactive
O=C(CCl)c1ccc(Cl)cc1Cl,Potency,[1],inactive and 21.1 µM (active)
same,Potency,[2],inactive
same,Potency,[3],inactive
same,Potency,[4],inactive
same,Potency,[5],13.3 µM (active)
same,Potency,[6],inactive
same,Potency,[7],inactive
same,Potency,[10],inactive
same,outcome,[12],inactive
same,Potency,[19],inactive
same,"activity change, positive = activation",[14]; at 42.5 µM (top of the series),-19% (inactive)
same,"activity change, positive = activation",[14]; at 92.4 µM (top of the series),-9.77% (inactive)
same,Potency,[15],3.01 µM (active)
same,Potency,[16],inactive
same,Potency,[17],inactive and 16.9 µM (active)
